Pol beta inh – DNA polymerase beta (human) inhibition. Pol beta primer extension/strand displacement, fluorescence kinetic. actives 1.3% (n = 340,000). P06746. Potency, µM (top dose mostly 114 µM), for inactives: top-dose activity change, negative = inhibition, actives largely listed as inhibitors; also: % is scaled to controls: 0 for no effect and ±100 for the full control effect
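Pol beta (10 nM) and compounds were preincubated 15 min at room temperature, then 50 nM substrate (final) started primer extension/strand displacement. Reads were taken at 0 and 10 min; concentration-response data were fitted to a four-parameter Hill equation.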
Pol kappa inh – inhibitors of human DNA polymerase kappa; purified Pol kappa, fluorescent DNA synthesis assay, 10 min; Potency, µM (doses to about 107 µM), inactives show at the highest dose activity, negative = inhibition, actives largely listed as inhibitors; actives 0.53% (n = 400,000); AID 588579; also: % is scaled to controls: 0 for no effect and ±100 for the full control effect
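Here, compound and 10 nM enzyme are combined for 15 min at room temperature; adding 50 nM substrate (final) starts DNA synthesis, tracked by fluorescence at 0 and 10 min against buffer-only wells.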
APE1 inh – inhibitors of human APE1 endonuclease. recombinant APE1, TAMRA/BHQ-2 abasic DNA cleavage fluorescence. Potency, µM (series often up to 65.8 µM), without a hit: at the highest dose activity change, negative = inhibition, most hits filed as inhibitors. actives 0.35% (n = 350,000);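 also: plate controls were vehicle for no effect and reference inhibitor for full effect; nearly all actives have a fitted effect of over 55% in size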
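Readout is kinetic fluorescence (ex 525, em 598 nm) from cleavage of 50 nM TAMRA/BHQ-2 THF abasic duplex by 0.75 nM APE1, compound added 15 min beforehand at RT.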
POLH inh – blocks human DNA polymerase eta activity. actives 1.2% (n = 390,000). recombinant Pol eta, fluorescent DNA replication assay. Potency, µM (doses to about 114 µM), without a hit: at the top dose activity change, negative = inhibition, actives largely listed as inhibitors. Q9Y253; also: % is scaled to controls: 0 for no effect and ±100 for the full control effect
Target sequence (Q9Y253 whole entry, looked up): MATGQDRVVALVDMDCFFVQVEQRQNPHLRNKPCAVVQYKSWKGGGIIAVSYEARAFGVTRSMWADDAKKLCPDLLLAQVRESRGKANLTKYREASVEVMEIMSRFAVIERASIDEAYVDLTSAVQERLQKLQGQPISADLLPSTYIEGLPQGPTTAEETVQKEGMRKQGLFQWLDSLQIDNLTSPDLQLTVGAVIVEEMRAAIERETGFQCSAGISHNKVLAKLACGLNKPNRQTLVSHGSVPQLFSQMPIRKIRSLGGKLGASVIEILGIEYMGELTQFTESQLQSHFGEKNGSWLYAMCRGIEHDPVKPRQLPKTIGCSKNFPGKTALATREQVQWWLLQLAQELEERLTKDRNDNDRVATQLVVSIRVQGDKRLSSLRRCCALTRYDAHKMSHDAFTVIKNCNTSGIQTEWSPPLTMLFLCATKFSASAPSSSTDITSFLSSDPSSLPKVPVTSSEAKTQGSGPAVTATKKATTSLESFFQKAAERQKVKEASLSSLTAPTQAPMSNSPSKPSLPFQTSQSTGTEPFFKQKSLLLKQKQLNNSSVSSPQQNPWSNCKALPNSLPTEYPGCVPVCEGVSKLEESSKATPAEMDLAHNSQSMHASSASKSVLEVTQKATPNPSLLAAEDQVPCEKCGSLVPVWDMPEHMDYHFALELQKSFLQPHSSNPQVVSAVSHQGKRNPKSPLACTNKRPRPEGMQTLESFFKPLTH
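Pol eta at 10 nM preincubated with compounds 15 min at room temperature; reaction started with fluorescent substrate (50 nM final) and read kinetically at 0 and 10 min.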
GLS inhibitor – glutaminase GLS (human) inhibition; O94925; GLS enzymatic activity, qHTS titration; Potency, µM (titrated, usually from 45.5 µM), for inactives: top-dose activity change, negative = inhibition, most hits filed as inhibitors; actives 0.21% (n = 410,000); also: % is scaled to controls: 0 for no effect and ±100 for the full control effect
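Enzyme dispensed in phosphate buffer (45 mM, pH 8.2, 0.02% Tween-20), compounds pinned in, then 1 mM L-glutamine solution and the glutamate oxidase–HRP–Amplex Red mix added; fluorescence read immediately and again after 30 min at room temperature.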
Pol iota inh – DNA polymerase iota (human) inhibition; Q9UNA4; Pol iota fluorescent replication assay, 10 min; Potency, µM (top dose mostly 115 µM), for inactives: at the highest dose activity, negative = inhibition, hits mostly inhibitors; actives 1% (n = 390,000); AID 588590
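Pol iota at 10 nM preincubated 15 min with compounds at room temperature; reaction started with fluorescent substrate, 50 nM final. Fluorescence read kinetically at 0 and 10 min; buffer-only wells as negative control.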
TbPGK inh – TbPGK inhibition, hit validation; shares compounds with Pol kappa inh; TbPGK coupled GAPDH assay, Kinase-Glo luminescence; Potency, µM (top dose mostly 57.5 µM), for inactives: at the highest dose activity change, negative = inhibition, actives largely listed as inhibitors; actives 79% (n = 500); AID 686980; also: % is scaled to controls: 0 for no effect and ±100 for the full control effect; nearly all actives have a fitted effect of over 65% in size
POLI cherry-pick – Inhibitors of human DNA polymerase iota, confirmation. shares compounds with Pol kappa inh. Pol iota primer extension, TAMRA/BHQ fluorescence. Potency, µM, hits mostly inhibitors. actives 77% (n = 1,500)
* = called active by the depositor; [ ] = dose if it differs, or a comment. Only some compounds are listed: those with a hit (about 2.4% of all), similar ones and a draw of the others. Calls follow the shape of the dose curve; as a rule, active = well fitted curve in the direction sought with a large enough effect; inconclusive = small, poorly fitted or top-dose-only effect, or another doubt; inactive = no such curve, though single readings can be large; an effect the other way counts as inactive or inconclusive. Potency is read from the fitted curve at half-maximal effect.

How did CN1CC[C@]23c4ccccc4N[C@H]1[C@]21CCN(C)[C@H]3Nc2ccccc21 do in these assays?
Pol kappa inh: -5%; APE1 inh: -11%; POLH inh: -20%; GLS inhibitor: 39%; Pol iota inh: 8%

What do the screens show for `COc1ccc(-c2cc(C(=O)OCC(=O)c3c(N)n(C)c(=O)n(C)c3=O)c3ccccc3n2)cc1`?
Pol beta inh: -1%; Pol kappa inh: 0%; APE1 inh: -1%; POLH inh: -4%; GLS inhibitor: -5%; Pol iota inh: 33%

Results for O=C(O)C1(C(=O)O)CCCC1 ?
Pol kappa inh: -6%; POLH inh: -5%; GLS inhibitor: -10%; Pol iota inh: -13%

Results for O=C(/C=C/c1ccco1)N1CCc2ccccc21 ?
Pol beta inh: inconclusive; Pol kappa inh: 0%; APE1 inh: -12%; POLH inh: -7%; GLS inhibitor: -5%; Pol iota inh: -27%; TbPGK inh: 16µM*

How did CC/C(=N\NC(=O)CNC(=O)/C=C/c1ccco1)c1ccccc1 do in these assays?
Pol beta inh: 4%; Pol kappa inh: -40%; APE1 inh: -1%; POLH inh: inconclusive; GLS inhibitor: -12%; Pol iota inh: inconclusive

What do the screens show for `COc1ccc(CNC(=O)Cc2c(C)c3c(cc(C)c4c(C)coc43)oc2=O)cc1OC`?
Pol beta inh: -2%; Pol kappa inh: -5%; POLH inh: -10%; GLS inhibitor: 1%; Pol iota inh: 19%

Results for O=C(c1ccc(SCc2cccc(Br)c2)c([N+](=O)[O-])c1)N1CCN(c2ccccn2)CC1 ?
Pol beta inh: 0%; Pol kappa inh: -14%; APE1 inh: 4%; POLH inh: -15%; GLS inhibitor: 7%; Pol iota inh: 23%

What do the screens show for `COc1cccc(/C=N/n2c(C3CCCCC3)n[nH]c2=S)c1OC`?
Pol beta inh: -1%; Pol kappa inh: -10%; APE1 inh: -5%; POLH inh: -4%; GLS inhibitor: inconclusive; Pol iota inh: 13%

How did Cc1cccc(C(=O)NC(=S)Nc2cccc3nc(C)ccc23)c1 do in these assays?
Pol beta inh: 25µM*; Pol kappa inh: -8%; APE1 inh: 13%; POLH inh: inconclusive; GLS inhibitor: 11%; Pol iota inh: 32µM*; POLI cherry-pick: inconclusive

How did Cc1cc(O)c(C(C)C)cc1N=Nc1ccccc1C(=O)O do in these assays?
Pol beta inh: -1%; Pol kappa inh: -18%; APE1 inh: -6%; POLH inh: -8%; GLS inhibitor: inconclusive; Pol iota inh: 9%

Results for CCN1C(=O)/C(=C\c2cn(CCC#N)nc2-c2ccc(F)cc2)SC1=S ?
Pol beta inh: 42%; Pol kappa inh: -14%[60.1 µM]; APE1 inh: -2%; POLH inh: -27%; GLS inhibitor: 2%; Pol iota inh: 49%

How did COc1ccc(CNC(=O)c2cc3cc4ccc(C)cc4nc3o2)cc1 do in these assays?
Pol beta inh: -2%; Pol kappa inh: -1%; POLH inh: -15%; GLS inhibitor: 3%; Pol iota inh: 12%

How did COc1ccc(C(C[N+](=O)[O-])c2c(C)[nH]n(-c3ccccc3)c2=O)cc1 (stereo unspecified) do in these assays?
Pol beta inh: -2%; Pol kappa inh: -10%; APE1 inh: -16%; POLH inh: -13%; GLS inhibitor: 11%; Pol iota inh: 1.6µM*; POLI cherry-pick: 67*

Results for O=C(c1ccccc1)c1cc2ccc(O)cc2oc1=O ?
Pol beta inh: 22%; Pol kappa inh: -5%; APE1 inh: -6%; POLH inh: 8%; GLS inhibitor: 7%; Pol iota inh: -5%; TbPGK inh: 15µM*
